Experiments:
Test in all cases: log2 ratio of Biotin-Ahx-Ub-VS probe labelling (fragment/DMSO); higher = less target engagement (more negative = stronger competition), active = hit call of the paper (q ≤ 0.05, log2 ratio ≤ -1)
Details in all cases: compound concentration: 200 uM; treatment time: 3 h
[1] = biological target: T1, USP42 (UniProt Q9H9J4)
T1 sequence (whole entry): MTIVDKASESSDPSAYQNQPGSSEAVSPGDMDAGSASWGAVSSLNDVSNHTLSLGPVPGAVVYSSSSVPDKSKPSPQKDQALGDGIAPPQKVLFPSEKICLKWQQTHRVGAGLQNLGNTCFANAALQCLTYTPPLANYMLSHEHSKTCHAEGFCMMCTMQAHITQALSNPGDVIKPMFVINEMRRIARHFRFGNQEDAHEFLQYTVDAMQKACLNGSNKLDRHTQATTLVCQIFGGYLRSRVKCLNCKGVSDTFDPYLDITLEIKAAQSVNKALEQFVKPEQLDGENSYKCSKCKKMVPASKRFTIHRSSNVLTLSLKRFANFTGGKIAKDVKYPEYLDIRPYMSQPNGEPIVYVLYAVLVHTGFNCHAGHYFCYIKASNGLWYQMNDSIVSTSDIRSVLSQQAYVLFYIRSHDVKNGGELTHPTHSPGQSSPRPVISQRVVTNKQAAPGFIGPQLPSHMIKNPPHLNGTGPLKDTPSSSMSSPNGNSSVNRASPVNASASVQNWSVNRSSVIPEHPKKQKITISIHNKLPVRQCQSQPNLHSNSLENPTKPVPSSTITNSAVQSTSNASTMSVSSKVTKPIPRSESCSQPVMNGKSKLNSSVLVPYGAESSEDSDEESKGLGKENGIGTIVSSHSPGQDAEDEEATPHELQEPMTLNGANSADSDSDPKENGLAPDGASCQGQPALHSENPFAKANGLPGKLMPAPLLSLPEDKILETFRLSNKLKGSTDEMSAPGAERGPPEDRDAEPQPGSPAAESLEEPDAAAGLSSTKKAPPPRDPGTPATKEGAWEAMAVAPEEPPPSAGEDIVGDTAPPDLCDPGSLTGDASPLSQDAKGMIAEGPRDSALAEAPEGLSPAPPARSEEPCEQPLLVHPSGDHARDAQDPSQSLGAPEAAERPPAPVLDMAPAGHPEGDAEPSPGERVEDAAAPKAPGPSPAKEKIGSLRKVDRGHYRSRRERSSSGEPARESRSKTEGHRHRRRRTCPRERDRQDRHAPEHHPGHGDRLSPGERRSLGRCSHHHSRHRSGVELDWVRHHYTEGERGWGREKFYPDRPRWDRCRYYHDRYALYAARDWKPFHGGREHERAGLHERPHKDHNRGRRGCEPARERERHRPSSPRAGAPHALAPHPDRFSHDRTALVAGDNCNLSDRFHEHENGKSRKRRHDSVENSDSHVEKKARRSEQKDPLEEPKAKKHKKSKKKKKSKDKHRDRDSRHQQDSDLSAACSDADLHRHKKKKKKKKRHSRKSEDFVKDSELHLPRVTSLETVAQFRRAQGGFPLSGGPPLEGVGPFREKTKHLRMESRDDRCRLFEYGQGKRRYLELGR
Procedure, shortened: (§1)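 HEK293T lysate, 495 µg per sample in Tris/CHAPS/IGEPAL buffer with protease inhibitors, was treated in triplicate with fragment at 200 µM or vehicle for 3 h and then with Biotin-Ahx-Ub-VS at 0.5 µM final for 1 h. Labelled DUBs were NeutrAvidin-enriched, digested with LysC and trypsin, and run by diaPASEF LC-MS/MS. Spectronaut label-free quantities were global-median-normalised, and values are average log2 fragment/vehicle ratios by unpaired t-test on proteins with ≥2 unique peptides.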

[2] = biological target: USP46 (UniProt P62068)
Procedure, shortened: as §1

[3] = biological target: T2, USP47 (UniProt Q96K76)
T2 sequence (whole entry): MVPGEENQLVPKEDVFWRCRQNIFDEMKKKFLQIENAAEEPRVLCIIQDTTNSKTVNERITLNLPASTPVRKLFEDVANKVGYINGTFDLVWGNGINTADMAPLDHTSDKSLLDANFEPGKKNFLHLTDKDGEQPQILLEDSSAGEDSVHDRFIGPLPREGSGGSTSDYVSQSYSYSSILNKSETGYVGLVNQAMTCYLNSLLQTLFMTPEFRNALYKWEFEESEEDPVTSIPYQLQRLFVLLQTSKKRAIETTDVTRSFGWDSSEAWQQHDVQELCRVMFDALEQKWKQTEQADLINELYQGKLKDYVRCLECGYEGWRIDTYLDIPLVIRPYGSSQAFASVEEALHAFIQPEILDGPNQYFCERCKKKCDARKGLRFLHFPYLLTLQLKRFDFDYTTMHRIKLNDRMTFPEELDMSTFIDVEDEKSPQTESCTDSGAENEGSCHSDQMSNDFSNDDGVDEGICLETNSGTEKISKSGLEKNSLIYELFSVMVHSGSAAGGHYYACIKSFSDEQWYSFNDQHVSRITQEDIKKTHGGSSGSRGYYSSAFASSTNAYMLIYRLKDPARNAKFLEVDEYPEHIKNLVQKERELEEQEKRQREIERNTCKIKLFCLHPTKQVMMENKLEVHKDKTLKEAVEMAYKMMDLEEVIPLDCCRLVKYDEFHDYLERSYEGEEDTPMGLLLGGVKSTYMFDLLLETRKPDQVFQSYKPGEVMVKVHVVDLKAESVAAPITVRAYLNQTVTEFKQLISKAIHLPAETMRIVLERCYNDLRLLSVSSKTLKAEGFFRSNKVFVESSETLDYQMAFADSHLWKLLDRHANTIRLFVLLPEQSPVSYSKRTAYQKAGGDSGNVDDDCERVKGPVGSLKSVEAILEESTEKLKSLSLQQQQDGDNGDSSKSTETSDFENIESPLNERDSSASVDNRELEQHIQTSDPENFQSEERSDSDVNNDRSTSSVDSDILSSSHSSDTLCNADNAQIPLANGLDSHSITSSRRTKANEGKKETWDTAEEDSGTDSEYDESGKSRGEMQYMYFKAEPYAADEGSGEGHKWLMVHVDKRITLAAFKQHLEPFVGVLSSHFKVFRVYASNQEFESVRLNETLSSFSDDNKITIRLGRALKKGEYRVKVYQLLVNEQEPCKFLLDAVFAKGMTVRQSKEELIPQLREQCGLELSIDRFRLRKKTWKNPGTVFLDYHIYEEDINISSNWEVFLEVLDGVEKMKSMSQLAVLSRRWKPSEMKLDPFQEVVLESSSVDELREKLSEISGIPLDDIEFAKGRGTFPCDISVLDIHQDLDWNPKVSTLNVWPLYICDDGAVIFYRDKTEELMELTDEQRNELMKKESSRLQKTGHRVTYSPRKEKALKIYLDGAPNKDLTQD
Procedure, shortened: as §1

[4] = biological target: T3, USP48 (UniProt Q86UV5)
T3 sequence (whole entry): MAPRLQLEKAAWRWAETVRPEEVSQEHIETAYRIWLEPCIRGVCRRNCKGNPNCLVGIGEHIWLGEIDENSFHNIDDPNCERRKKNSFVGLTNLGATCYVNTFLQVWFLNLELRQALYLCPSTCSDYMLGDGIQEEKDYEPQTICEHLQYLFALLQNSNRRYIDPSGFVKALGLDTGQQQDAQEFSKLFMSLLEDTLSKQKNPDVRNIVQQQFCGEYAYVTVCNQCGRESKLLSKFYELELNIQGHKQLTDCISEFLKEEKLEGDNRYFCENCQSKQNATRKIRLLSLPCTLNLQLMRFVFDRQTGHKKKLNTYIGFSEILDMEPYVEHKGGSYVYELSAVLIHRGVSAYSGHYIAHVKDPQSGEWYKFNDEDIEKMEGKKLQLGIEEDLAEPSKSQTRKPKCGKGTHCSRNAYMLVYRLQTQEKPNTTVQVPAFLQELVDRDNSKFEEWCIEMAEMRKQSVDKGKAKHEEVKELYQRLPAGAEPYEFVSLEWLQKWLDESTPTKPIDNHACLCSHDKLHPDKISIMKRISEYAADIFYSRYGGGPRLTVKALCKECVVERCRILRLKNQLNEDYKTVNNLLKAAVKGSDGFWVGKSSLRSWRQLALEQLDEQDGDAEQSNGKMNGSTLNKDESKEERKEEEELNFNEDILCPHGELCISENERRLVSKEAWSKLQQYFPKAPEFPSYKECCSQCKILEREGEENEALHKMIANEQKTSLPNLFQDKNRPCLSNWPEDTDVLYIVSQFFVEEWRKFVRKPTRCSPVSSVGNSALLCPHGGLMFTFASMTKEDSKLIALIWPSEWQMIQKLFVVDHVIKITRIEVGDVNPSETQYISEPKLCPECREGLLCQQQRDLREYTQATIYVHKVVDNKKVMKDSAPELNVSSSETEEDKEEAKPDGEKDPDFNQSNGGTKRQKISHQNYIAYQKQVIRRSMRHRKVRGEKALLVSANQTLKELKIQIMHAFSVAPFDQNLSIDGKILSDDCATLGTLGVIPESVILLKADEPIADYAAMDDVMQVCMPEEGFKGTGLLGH
Procedure, shortened: as §1

[5] = biological target: T4, USP5 (UniProt P45974)
T4 sequence (whole entry): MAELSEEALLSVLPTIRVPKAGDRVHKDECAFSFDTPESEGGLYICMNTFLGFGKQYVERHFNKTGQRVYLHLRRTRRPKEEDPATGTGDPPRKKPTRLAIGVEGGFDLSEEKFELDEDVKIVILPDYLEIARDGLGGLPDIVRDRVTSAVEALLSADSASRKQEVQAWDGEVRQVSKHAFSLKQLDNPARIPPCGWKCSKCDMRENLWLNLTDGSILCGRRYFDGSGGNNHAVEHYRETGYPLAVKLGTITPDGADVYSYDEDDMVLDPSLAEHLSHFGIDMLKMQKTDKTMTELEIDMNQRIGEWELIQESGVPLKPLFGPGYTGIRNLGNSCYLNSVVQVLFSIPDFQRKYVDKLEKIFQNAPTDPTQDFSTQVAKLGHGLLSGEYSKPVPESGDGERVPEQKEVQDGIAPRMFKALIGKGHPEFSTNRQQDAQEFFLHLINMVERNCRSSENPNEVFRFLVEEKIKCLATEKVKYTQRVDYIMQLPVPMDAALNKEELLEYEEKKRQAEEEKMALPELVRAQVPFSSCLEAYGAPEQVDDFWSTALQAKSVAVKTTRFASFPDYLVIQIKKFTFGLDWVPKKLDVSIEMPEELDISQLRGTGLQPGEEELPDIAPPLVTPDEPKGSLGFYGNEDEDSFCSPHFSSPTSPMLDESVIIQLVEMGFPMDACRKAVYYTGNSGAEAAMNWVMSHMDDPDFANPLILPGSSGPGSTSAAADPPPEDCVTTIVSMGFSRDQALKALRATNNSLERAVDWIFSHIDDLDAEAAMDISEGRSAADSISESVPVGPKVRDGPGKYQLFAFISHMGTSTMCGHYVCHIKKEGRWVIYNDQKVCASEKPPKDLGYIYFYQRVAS
Procedure, shortened: as §1

[6] = biological target: USP54 (UniProt Q70EL1)
Procedure, shortened: as §1

[7] = biological target: USP7 (UniProt Q93009)
Procedure, shortened: as §1

[8] = biological target: T5, USP8 (UniProt P40818)
T5 sequence (whole entry): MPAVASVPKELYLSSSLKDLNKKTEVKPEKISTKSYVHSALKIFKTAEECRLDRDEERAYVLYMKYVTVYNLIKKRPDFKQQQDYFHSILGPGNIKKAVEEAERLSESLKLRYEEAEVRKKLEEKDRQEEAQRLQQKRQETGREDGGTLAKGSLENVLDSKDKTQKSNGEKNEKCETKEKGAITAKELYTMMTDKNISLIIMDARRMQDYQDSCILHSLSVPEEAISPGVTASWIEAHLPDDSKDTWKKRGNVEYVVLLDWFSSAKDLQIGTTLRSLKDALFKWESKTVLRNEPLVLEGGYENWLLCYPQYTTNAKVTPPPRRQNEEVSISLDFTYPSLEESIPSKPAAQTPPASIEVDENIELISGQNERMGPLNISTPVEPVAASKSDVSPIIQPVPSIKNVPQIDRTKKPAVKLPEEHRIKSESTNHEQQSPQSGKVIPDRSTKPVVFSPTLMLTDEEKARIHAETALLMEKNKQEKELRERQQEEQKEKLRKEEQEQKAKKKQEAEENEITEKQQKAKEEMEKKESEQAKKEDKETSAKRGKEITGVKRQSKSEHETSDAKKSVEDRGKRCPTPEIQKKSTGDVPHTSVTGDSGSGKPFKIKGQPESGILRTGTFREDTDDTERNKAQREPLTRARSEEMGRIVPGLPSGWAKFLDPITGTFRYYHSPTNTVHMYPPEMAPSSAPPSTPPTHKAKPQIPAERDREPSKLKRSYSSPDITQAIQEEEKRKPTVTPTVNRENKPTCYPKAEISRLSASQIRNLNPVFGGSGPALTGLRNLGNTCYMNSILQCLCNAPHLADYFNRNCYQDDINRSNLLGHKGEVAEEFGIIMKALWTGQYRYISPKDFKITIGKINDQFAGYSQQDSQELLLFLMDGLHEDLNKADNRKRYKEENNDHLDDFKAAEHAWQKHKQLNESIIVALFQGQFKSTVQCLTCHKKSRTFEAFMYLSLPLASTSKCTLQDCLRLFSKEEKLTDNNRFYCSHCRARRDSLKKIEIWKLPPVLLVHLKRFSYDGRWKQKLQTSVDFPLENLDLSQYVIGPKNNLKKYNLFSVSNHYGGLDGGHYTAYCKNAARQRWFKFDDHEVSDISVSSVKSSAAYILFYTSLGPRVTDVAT
Procedure, shortened: as §1

[9] = biological target: USP9X (UniProt Q93008)
Procedure, shortened: as §1

[10] = biological target: UniProt O00487
Procedure, shortened: as §1

Measured: log2 ratio of Biotin-Ahx-Ub-VS probe labelling

UniProt O00487, sequence (O00487 whole entry): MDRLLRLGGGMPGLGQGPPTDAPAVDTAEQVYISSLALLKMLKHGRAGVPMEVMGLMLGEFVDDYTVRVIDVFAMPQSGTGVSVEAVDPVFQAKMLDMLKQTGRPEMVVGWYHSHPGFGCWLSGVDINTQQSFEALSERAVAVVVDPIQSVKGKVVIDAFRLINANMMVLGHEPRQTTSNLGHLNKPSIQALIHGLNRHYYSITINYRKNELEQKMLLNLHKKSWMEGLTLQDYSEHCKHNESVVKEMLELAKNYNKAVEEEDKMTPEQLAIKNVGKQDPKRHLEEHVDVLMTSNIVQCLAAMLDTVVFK
USP9X, sequence (Q93008 whole entry): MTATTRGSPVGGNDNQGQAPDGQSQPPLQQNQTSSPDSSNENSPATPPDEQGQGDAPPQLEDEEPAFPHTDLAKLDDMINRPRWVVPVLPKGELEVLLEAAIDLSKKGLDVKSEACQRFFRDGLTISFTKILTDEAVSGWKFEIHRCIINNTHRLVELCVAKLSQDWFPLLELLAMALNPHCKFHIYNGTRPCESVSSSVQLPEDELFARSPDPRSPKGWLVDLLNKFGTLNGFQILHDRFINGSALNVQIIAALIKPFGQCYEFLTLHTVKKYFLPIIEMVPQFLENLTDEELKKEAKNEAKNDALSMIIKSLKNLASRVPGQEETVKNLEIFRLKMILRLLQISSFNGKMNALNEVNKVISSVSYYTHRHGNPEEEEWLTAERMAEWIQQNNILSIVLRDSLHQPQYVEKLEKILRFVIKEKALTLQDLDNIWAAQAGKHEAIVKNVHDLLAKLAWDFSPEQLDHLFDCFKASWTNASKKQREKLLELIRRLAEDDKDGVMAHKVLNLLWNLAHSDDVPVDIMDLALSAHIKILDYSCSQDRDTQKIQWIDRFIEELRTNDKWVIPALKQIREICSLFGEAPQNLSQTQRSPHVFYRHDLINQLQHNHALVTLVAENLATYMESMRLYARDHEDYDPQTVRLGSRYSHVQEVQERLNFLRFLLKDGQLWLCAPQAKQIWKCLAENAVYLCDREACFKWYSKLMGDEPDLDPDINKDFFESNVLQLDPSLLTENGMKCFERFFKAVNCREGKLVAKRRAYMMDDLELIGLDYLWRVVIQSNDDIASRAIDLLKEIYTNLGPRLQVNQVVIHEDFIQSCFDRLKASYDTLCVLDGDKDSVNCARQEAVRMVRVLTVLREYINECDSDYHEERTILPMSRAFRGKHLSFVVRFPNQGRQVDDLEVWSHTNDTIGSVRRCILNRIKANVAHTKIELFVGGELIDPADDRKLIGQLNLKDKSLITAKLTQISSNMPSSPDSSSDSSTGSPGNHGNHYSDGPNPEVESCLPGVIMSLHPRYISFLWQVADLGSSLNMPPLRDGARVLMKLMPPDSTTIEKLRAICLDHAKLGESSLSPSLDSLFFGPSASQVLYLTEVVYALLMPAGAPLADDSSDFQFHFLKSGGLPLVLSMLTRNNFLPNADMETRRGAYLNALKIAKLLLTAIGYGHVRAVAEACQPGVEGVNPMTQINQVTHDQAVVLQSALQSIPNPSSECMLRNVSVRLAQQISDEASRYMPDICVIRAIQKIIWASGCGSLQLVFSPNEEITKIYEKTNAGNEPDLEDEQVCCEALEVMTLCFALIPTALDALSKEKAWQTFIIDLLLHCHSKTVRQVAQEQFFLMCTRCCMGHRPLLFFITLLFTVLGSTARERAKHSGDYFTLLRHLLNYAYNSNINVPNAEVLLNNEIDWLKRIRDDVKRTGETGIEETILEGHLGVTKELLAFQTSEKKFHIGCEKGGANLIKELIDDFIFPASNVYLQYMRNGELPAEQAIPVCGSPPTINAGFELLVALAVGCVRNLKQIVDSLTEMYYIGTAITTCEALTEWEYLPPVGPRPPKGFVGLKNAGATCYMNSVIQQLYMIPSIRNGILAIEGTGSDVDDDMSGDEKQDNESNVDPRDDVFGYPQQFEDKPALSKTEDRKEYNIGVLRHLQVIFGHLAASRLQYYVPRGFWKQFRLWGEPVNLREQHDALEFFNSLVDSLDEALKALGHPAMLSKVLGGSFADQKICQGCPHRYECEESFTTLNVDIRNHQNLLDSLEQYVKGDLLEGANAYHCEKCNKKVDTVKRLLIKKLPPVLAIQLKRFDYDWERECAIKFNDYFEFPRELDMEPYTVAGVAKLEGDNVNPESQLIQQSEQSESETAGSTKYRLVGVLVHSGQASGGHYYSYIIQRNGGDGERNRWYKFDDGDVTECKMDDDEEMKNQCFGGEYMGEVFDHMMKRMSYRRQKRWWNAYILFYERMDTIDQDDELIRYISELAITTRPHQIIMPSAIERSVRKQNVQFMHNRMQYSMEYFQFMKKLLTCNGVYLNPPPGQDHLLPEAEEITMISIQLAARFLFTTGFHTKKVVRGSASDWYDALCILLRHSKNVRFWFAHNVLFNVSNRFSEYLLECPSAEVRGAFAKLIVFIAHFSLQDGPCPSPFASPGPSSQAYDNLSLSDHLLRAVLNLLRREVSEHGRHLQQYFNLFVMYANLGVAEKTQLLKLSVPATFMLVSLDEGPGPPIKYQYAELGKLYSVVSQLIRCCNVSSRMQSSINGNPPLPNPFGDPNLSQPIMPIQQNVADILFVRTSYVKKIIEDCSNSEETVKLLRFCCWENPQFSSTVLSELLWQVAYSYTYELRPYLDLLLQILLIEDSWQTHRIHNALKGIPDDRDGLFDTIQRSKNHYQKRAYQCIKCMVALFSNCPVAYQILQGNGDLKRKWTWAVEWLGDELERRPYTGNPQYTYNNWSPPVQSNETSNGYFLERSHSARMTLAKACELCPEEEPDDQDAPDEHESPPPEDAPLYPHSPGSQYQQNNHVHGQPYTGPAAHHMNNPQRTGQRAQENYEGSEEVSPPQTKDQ
USP46, sequence (P62068 whole entry): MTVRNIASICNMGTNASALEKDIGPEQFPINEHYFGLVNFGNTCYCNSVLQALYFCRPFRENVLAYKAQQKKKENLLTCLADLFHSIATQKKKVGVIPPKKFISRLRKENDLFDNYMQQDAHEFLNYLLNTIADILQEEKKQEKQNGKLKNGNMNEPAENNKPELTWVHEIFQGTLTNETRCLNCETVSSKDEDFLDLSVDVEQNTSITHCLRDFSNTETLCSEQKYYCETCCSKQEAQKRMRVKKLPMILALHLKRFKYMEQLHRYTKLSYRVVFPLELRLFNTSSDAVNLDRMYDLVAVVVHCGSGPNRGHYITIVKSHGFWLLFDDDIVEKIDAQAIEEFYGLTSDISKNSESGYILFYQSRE
USP54, sequence (Q70EL1 whole entry): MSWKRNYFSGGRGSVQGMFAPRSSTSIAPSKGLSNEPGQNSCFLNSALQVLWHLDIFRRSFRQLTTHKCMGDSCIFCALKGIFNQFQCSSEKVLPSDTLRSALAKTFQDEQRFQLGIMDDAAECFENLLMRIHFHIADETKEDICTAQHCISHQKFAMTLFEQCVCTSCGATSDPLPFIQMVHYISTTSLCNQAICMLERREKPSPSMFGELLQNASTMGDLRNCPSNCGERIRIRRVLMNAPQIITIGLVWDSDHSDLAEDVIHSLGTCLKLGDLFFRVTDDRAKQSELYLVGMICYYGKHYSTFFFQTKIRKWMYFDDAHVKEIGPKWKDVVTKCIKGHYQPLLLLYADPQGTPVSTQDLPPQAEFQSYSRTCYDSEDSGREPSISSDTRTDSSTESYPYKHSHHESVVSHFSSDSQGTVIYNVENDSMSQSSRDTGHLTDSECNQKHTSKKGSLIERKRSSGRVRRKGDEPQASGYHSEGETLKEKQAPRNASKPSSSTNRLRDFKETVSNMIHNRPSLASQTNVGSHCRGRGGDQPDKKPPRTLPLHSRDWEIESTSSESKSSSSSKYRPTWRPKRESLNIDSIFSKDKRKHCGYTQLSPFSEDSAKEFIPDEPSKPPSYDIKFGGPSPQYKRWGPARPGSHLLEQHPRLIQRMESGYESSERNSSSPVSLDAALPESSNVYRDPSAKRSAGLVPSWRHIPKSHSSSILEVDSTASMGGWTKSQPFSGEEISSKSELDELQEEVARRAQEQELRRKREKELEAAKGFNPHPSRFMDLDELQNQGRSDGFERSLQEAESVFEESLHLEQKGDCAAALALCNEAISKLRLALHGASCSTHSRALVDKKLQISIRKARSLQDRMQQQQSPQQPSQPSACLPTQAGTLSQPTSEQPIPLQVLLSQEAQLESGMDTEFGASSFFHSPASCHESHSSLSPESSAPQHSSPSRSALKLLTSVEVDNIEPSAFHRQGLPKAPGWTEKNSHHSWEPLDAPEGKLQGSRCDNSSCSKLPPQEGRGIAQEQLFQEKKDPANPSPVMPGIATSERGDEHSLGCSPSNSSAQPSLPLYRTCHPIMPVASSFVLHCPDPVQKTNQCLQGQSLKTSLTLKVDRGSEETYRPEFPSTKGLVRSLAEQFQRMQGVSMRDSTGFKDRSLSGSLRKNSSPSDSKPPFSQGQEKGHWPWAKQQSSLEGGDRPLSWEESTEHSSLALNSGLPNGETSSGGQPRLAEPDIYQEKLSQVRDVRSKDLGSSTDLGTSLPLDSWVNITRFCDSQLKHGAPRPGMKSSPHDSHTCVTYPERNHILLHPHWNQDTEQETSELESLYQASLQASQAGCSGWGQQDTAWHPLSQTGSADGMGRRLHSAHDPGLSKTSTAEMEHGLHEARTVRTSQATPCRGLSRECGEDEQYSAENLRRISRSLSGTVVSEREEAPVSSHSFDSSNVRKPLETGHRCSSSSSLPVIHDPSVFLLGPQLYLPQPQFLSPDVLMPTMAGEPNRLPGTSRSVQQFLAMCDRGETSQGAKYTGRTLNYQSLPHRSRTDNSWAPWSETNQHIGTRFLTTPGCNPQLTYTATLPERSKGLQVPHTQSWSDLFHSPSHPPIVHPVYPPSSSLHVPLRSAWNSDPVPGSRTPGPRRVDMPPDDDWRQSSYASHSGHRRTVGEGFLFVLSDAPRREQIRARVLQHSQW

O=C(CCl)NC1CCOc2ccccc21 (stereo not given)
inactive: [1] 0.184 | [2] -0.506 | [3] -0.268 | [4] -0.603 | [5] -0.575 | [6] 0.931 | [7] -0.739 | [8] -0.69 | [9] -0.868 | [10] 0.0141

Source: the supplement of paper PMC11732987, “Enantioselective OTUD7B fragment discovery through chemoproteomics screening and high-throughput optimisation” (Communications Chemistry, 2025)
